Results on 36 molecules are retold here after paper PMC9911399, “Two distinct binding modes provide the RNA-binding protein RbFox with extraordinary sequence specificity”.

To fix the notation:
B1: AGGACGU (DNA:RNA)
RNA: GGGAGACCGGAAUUCAGAUUGUCCAGGACGUUUAAAUCCCGUCGUAGCCACCA
DNA 1: CAATCTGAATTCCGGTCTCCC
DNA 2: TGGTGGCTACGACGGGATT
B2: GAUCGUC (DNA:RNA)
RNA: GGGAGACCGGAAUUCAGAUUGUCCGAUCGUCUUAAAUCCCGUCGUAGCCACCA
DNA 1: CAATCTGAATTCCGGTCTCCC
DNA 2: TGGTGGCTACGACGGGATT
B3: AUUACAA (DNA:RNA)
RNA: B1 RNA with G26U, G27U, G30A, U31A
DNA 1: CAATCTGAATTCCGGTCTCCC
DNA 2: TGGTGGCTACGACGGGATT
B4: CCUAUUU (DNA:RNA)
RNA: B1 RNA with A25C, G26C, G27U, C29U, G30U
DNA 1: CAATCTGAATTCCGGTCTCCC
DNA 2: TGGTGGCTACGACGGGATT
B5: CUUAUAA (DNA:RNA)
RNA: B1 RNA with A25C, G26U, G27U, C29U, G30A, U31A
DNA 1: CAATCTGAATTCCGGTCTCCC
DNA 2: TGGTGGCTACGACGGGATT
B6: CGGGUAA (DNA:RNA)
RNA: B1 RNA with A25C, A28G, C29U, G30A, U31A
DNA 1: CAATCTGAATTCCGGTCTCCC
DNA 2: TGGTGGCTACGACGGGATT
B7: CAGCGAG (DNA:RNA)
RNA: B2 RNA with G25C, U27G, U30A, C31G
DNA 1: CAATCTGAATTCCGGTCTCCC
DNA 2: TGGTGGCTACGACGGGATT
B8: GCGGGUU (DNA:RNA)
RNA: B2 RNA with A26C, U27G, C28G, C31U
DNA 1: CAATCTGAATTCCGGTCTCCC
DNA 2: TGGTGGCTACGACGGGATT
B9: CGGGGGU (DNA:RNA)
RNA: B1 RNA with A25C, A28G, C29G
DNA 1: CAATCTGAATTCCGGTCTCCC
DNA 2: TGGTGGCTACGACGGGATT
B10: GGUUUUU (DNA:RNA)
RNA: B2 RNA with A26G, C28U, G29U, C31U
DNA 1: CAATCTGAATTCCGGTCTCCC
DNA 2: TGGTGGCTACGACGGGATT
B11: GGGGGUU (DNA:RNA)
RNA: B1 RNA with A25G, A28G, C29G, G30U
DNA 1: CAATCTGAATTCCGGTCTCCC
DNA 2: TGGTGGCTACGACGGGATT
B12: GCGGGGU (DNA:RNA)
RNA: B1 RNA with A25G, G26C, A28G, C29G
DNA 1: CAATCTGAATTCCGGTCTCCC
DNA 2: TGGTGGCTACGACGGGATT
B13: GGGGGGU (DNA:RNA)
RNA: B1 RNA with A25G, A28G, C29G
DNA 1: CAATCTGAATTCCGGTCTCCC
DNA 2: TGGTGGCTACGACGGGATT
B14: CGGGGUU (DNA:RNA)
RNA: B1 RNA with A25C, A28G, C29G, G30U
DNA 1: CAATCTGAATTCCGGTCTCCC
DNA 2: TGGTGGCTACGACGGGATT
B15: GGGGUUU (DNA:RNA)
RNA: B1 RNA with A25G, A28G, C29U, G30U
DNA 1: CAATCTGAATTCCGGTCTCCC
DNA 2: TGGTGGCTACGACGGGATT
B16: CCGGGGU (DNA:RNA)
RNA: B1 RNA with A25C, G26C, A28G, C29G
DNA 1: CAATCTGAATTCCGGTCTCCC
DNA 2: TGGTGGCTACGACGGGATT
B17: AUGGUGU (DNA:RNA)
RNA: B1 RNA with G26U, A28G, C29U
DNA 1: CAATCTGAATTCCGGTCTCCC
DNA 2: TGGTGGCTACGACGGGATT
B18: CAUGUGU (DNA:RNA)
RNA: B1 RNA with A25C, G26A, G27U, A28G, C29U
DNA 1: CAATCTGAATTCCGGTCTCCC
DNA 2: TGGTGGCTACGACGGGATT
B19: AGAAGGC (DNA:RNA)
RNA: B1 RNA with G27A, C29G, U31C
DNA 1: CAATCTGAATTCCGGTCTCCC
DNA 2: TGGTGGCTACGACGGGATT
B20: GAAUGAG (DNA:RNA)
RNA: B2 RNA with U27A, C28U, U30A, C31G
DNA 1: CAATCTGAATTCCGGTCTCCC
DNA 2: TGGTGGCTACGACGGGATT
B21: GCGUCGU (DNA:RNA)
RNA: B1 RNA with A25G, G26C, A28U
DNA 1: CAATCTGAATTCCGGTCTCCC
DNA 2: TGGTGGCTACGACGGGATT
B22: AUGCCGG (DNA:RNA)
RNA: B1 RNA with G26U, A28C, U31G
DNA 1: CAATCTGAATTCCGGTCTCCC
DNA 2: TGGTGGCTACGACGGGATT
B23: AGCGCGG (DNA:RNA)
RNA: B1 RNA with G27C, A28G, U31G
DNA 1: CAATCTGAATTCCGGTCTCCC
DNA 2: TGGTGGCTACGACGGGATT
B24: AGAACUA (DNA:RNA)
RNA: B1 RNA with G27A, G30U, U31A
DNA 1: CAATCTGAATTCCGGTCTCCC
DNA 2: TGGTGGCTACGACGGGATT
B25: UGAUCCG (DNA:RNA)
RNA: B1 RNA with A25U, G27A, A28U, G30C, U31G
DNA 1: CAATCTGAATTCCGGTCTCCC
DNA 2: TGGTGGCTACGACGGGATT
B26: UGUUUGG (DNA:RNA)
RNA: B1 RNA with A25U, G27U, A28U, C29U, U31G
DNA 1: CAATCTGAATTCCGGTCTCCC
DNA 2: TGGTGGCTACGACGGGATT
B27: UGGUUUG (DNA:RNA)
RNA: B1 RNA with A25U, A28U, C29U, G30U, U31G
DNA 1: CAATCTGAATTCCGGTCTCCC
DNA 2: TGGTGGCTACGACGGGATT
B28: UGCCCGC (DNA:RNA)
RNA: B1 RNA with A25U, G27C, A28C, U31C
DNA 1: CAATCTGAATTCCGGTCTCCC
DNA 2: TGGTGGCTACGACGGGATT
B29: UGCCUGC (DNA:RNA)
RNA: B1 RNA with A25U, G27C, A28C, C29U, U31C
DNA 1: CAATCTGAATTCCGGTCTCCC
DNA 2: TGGTGGCTACGACGGGATT
B30: UGAUCGA (DNA:RNA)
RNA: B1 RNA with A25U, G27A, A28U, U31A
DNA 1: CAATCTGAATTCCGGTCTCCC
DNA 2: TGGTGGCTACGACGGGATT
B31: UGGUUGU (DNA:RNA)
RNA: B1 RNA with A25U, A28U, C29U
DNA 1: CAATCTGAATTCCGGTCTCCC
DNA 2: TGGTGGCTACGACGGGATT
B32: UGAUUGA (DNA:RNA)
RNA: B1 RNA with A25U, G27A, A28U, C29U, U31A
DNA 1: CAATCTGAATTCCGGTCTCCC
DNA 2: TGGTGGCTACGACGGGATT
B33: CGAUCGA (DNA:RNA)
RNA: B1 RNA with A25C, G27A, A28U, U31A
DNA 1: CAATCTGAATTCCGGTCTCCC
DNA 2: TGGTGGCTACGACGGGATT
B34: UGCCUGA (DNA:RNA)
RNA: B1 RNA with A25U, G27C, A28C, C29U, U31A
DNA 1: CAATCTGAATTCCGGTCTCCC
DNA 2: TGGTGGCTACGACGGGATT
B35: UGCCUCG (DNA:RNA)
RNA: B1 RNA with A25U, G27C, A28C, C29U, G30C, U31G
DNA 1: CAATCTGAATTCCGGTCTCCC
DNA 2: TGGTGGCTACGACGGGATT
B36: UGAUUAA (DNA:RNA)
RNA: B1 RNA with A25U, G27A, A28U, C29U, G30A, U31A
DNA 1: CAATCTGAATTCCGGTCTCCC
DNA 2: TGGTGGCTACGACGGGATT

Numbering of substitutions follows the chain as printed; changes in the protein carry UniProt numbers. Over roughly 16,000 sequences, “ka relative to ugcaugu” has its median near 0.0091; the highest 2% begin near 0.032. The sample holds the highest values, similar sequences and a random draw of the others, so the mix is not that of the screen.

The target in the experiment is T1, RBFOX1 RRM (Homo sapiens, UniProt Q9NWB1 109-208).
T1 sequence: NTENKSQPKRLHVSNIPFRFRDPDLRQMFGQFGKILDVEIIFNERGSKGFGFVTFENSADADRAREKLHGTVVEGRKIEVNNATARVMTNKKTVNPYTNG
Briefly: EMSA; HiTS-Eq, 1 nM pool, 10 min; buffer printed only for the single-RNA assays: 10 mM Tris pH 7.5, 150 mM NaCl, 3.4 mM EDTA, 0.001% NP-40, 30 C. As to conditions: tags: His6 N-terminal (pET28a); label: 5' 32P. In short, it runs like this: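 Purified wild-type or mutant RbFox RRM at increasing concentrations was equilibrated with 1 nM of 5′-radiolabelled RNA carrying 7 randomized nucleotides for 10 min in 50 µL. Unbound RNA was separated by 8% native PAGE and sequenced. Relative association constants came from read-count changes of each RNA species compared with the control reaction, normalised to the cognate motif.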
Take B1: the binding signal was 0.0265 KA relative to UGCAUGU.

With B2, the binding signal is 0.0199 KA relative to UGCAUGU.

As to B3, the binding signal is 0.000272 KA relative to UGCAUGU.

On to B4, for which the binding signal was 0.00115 KA relative to UGCAUGU.

Regarding B5, the binding signal was 0.00174 KA relative to UGCAUGU.

For B6, the binding signal is 0.0192 KA relative to UGCAUGU.

In the case of B7, the binding signal is 0.00935 KA relative to UGCAUGU.

On to B8, for which the binding signal is 0.0192 KA relative to UGCAUGU.

As for B9, the binding signal is 0.0227 KA relative to UGCAUGU.

In the case of B10, the binding signal is 0.00799 KA relative to UGCAUGU.

As to B11, the binding signal was 0.0471 KA relative to UGCAUGU.

Turning to B12, the binding signal is 0.0285 KA relative to UGCAUGU.

With B13, the binding signal was 0.0254 KA relative to UGCAUGU.

As for B14, the binding signal is 0.0339 KA relative to UGCAUGU.

Turning to B15, the binding signal is 0.046 KA relative to UGCAUGU.

With B16, the binding signal was 0.0122 KA relative to UGCAUGU.

Turning to B17, the binding signal is 0.0152 KA relative to UGCAUGU.

On to B18, for which the binding signal was 0.0132 KA relative to UGCAUGU.

With B19, the binding signal was 0.00991 KA relative to UGCAUGU.

B20: the binding signal was 0.0255 KA relative to UGCAUGU.

As to B21, the binding signal was 0.0171 KA relative to UGCAUGU.

Consider B22, for which the binding signal is 0.0153 KA relative to UGCAUGU.

As to B23, the binding signal was 0.0172 KA relative to UGCAUGU.

B24: the binding signal is 0.00165 KA relative to UGCAUGU.

As to B25, the binding signal is 0.0149 KA relative to UGCAUGU.

Take B26: the binding signal was 0.0271 KA relative to UGCAUGU.

As for B27, the binding signal was 0.0372 KA relative to UGCAUGU.

As to B28, the binding signal is 0.0206 KA relative to UGCAUGU.

B29: the binding signal was 0.0698 KA relative to UGCAUGU.

On to B30, for which the binding signal was 0.0347 KA relative to UGCAUGU.

Regarding B31, the binding signal was 0.0314 KA relative to UGCAUGU.

Turning to B32, the binding signal was 0.028 KA relative to UGCAUGU.

With B33, the binding signal is 0.0185 KA relative to UGCAUGU.

For the molecule B34, the binding signal was 0.0398 KA relative to UGCAUGU.

For B35, the binding signal was 0.0235 KA relative to UGCAUGU.

Consider B36, for which the binding signal was 0.00933 KA relative to UGCAUGU.
